Experimental data: the antibiotic and cytotoxicity screens of Wong et al. (2023)
About 3,300 (8.5%) of roughly 39,000 compounds were called active. This is one part of a sample in which actives are shown more often than they occur.

These molecules were tested on HepG2 (assay: cytotoxicity call (relative viability < 0.9)). Details: 10 µM.
With `C[C@@H]1CN([C@H](C)CO)C(=O)Cc2cc(NC(=O)Cn3cnnn3)ccc2O[C@@H]1CN(C)Cc1ccc(C(=O)Nc2ccccc2N)cc1` the cytotoxicity call was “inactive”. `COc1ccccc1OCC(O)CN1CCN(CC(=O)Nc2c(C)cccc2C)CC1.Cl.Cl` (stereo not drawn) was tested, and the cytotoxicity call was “inactive”. In the case of `COCCNC(=O)C[C@H]1C[C@H]2c3cc(NC(=O)CN(C)C)ccc3O[C@H]2[C@@H](CO)O1`, the cytotoxicity call is reported as “inactive”. With `C[C@@H]1CCCCO[C@H](CN(C)Cc2ccc(C(=O)Nc3ccccc3N)cc2)[C@@H](C)CN([C@H](C)CO)C(=O)c2cc(NC(=O)c3ccccc3)ccc2O1` the cytotoxicity call was “active”. `COc1ccc(CN(C)C[C@H]2OCCCC[C@H](C)Oc3ccc(NC(=O)Nc4ccccc4)cc3C(=O)N([C@@H](C)CO)C[C@@H]2C)cc1` was tested, and the cytotoxicity call was “inactive”. In the case of `C[C@H]1CN([C@@H](C)CO)C(=O)c2cccc(NC(=O)Nc3cccc4ccccc34)c2O[C@H]1CN(C)Cc1ccc2c(c1)OCO2`, the cytotoxicity call is reported as “inactive”. `C[C@@H]1CCCCO[C@H](CN(C)S(=O)(=O)c2ccc(Cl)cc2)[C@@H](C)CN([C@@H](C)CO)C(=O)c2cc(NS(=O)(=O)c3ccc(Cl)cc3)ccc2O1` was tested, and the cytotoxicity call was “inactive”. For `C[C@@H]1CN([C@@H](C)CO)C(=O)c2cc(NS(=O)(=O)c3cccs3)ccc2O[C@@H](C)CCCCO[C@@H]1CN(C)C(=O)c1ccccc1`, the cytotoxicity call was “inactive”. `Cc1oc(C(C)(C)C)cc1C(=O)Nc1ccc(C(C)C)cc1` was tested, and the cytotoxicity call was “inactive”. With `C[C@@H]1CCCCO[C@@H](CN(C)C(=O)CCCN(C)C)[C@H](C)CN([C@@H](C)CO)C(=O)c2cc(NS(=O)(=O)c3cn(C)cn3)ccc2O1` the cytotoxicity call was “inactive”. `CCCNC(=O)c1cc2c(c(-c3cccc(-c4cc5ccccc5o4)c3)n1)[C@H](CCO)N(C(=O)NC(C)C)C2` was tested, and the cytotoxicity call was “inactive”. In the case of `CC(C)CCCC(C)C1CCC2C3CC(=O)C4CC(O)CCC4(C)C3CCC12C` (stereo not drawn) [5alpha-CHOLESTAN-3beta-OL-6-ONE ], the cytotoxicity call is reported as “inactive”. For `C[C@@H]1CN([C@H](C)CO)S(=O)(=O)c2ccc(C#Cc3ccncc3)cc2O[C@H]1CN(C)C(=O)C1CCCCC1`, the cytotoxicity call was “active”. `COc1ccc(NC(=O)Nc2ccc3c(c2)C(=O)N([C@@H](C)CO)C[C@H](C)[C@@H](CN(C)Cc2ccncc2)OCCCC[C@@H](C)O3)cc1` was tested, and the cytotoxicity call was “active”. With `O=C(C[C@@H]1CC[C@H](NS(=O)(=O)c2ccccc2F)[C@@H](CO)O1)NCCCN1CCOCC1` the cytotoxicity call was “inactive”. `CO[C@@H]1CN(C)C(=O)c2cc(NS(=O)(=O)CC(F)(F)F)ccc2OC[C@@H](C)N(Cc2ccccn2)C[C@@H]1C` was tested, and the cytotoxicity call was “inactive”. With `O=C(NC1CC1)c1n[nH]c(=O)c2ccccc12` the cytotoxicity call was “inactive”. `COc1ccc(CN(C)C[C@H]2OCCCC[C@@H](C)Oc3ccc(NS(=O)(=O)c4cccs4)cc3C(=O)N([C@H](C)CO)C[C@@H]2C)cc1` was tested, and the cytotoxicity call was “inactive”. For `C[C@@H]1CCCCO[C@H](CN(C)S(=O)(=O)c2ccc(Cl)cc2)[C@@H](C)CN([C@@H](C)CO)C(=O)c2cc(NC(=O)CCC(F)(F)F)ccc2O1`, the cytotoxicity call was “inactive”. `C[C@H](CO)N1C[C@H](C)[C@H](CN(C)Cc2ccc(Cl)c(Cl)c2)Oc2ccc(NS(=O)(=O)c3cccs3)cc2C1=O` was tested, and the cytotoxicity call was “inactive”. In the case of `Cc1ccccc1-c1ccc2c(c1)O[C@H](CN(C)C(=O)Nc1ccc(C(F)(F)F)cc1)[C@H](C)CN([C@H](C)CO)S2(=O)=O`, the cytotoxicity call is reported as “inactive”. In the case of `Cc1ccc(S(=O)(=O)Nc2ccc3c(c2)CC(=O)N([C@@H](C)CO)C[C@H](C)[C@@H](CN(C)Cc2ccncc2)O3)cc1`, the cytotoxicity call is reported as “inactive”. For `Cc1ccc(S[C@]2(C(=O)NCc3ccccc3)CC(=O)N(C3CCCCC3)[C@@H]2c2ccc(CO)cc2I)cc1`, the cytotoxicity call was “inactive”. `C[C@H](CO)N1C[C@H](C)[C@@H](CN(C)C(=O)NC2CCCCC2)Oc2ccc(NC(=O)Nc3cccc4ccccc34)cc2CC1=O` was tested, and the cytotoxicity call was “inactive”. `Cc1ccc(S(=O)(=O)N2C[C@H](O)COC[C@@H]3O[C@@H](CC(=O)N[C@@H]4CCN(Cc5ccccc5)C4)CC[C@H]32)cc1` was tested, and the cytotoxicity call was “inactive”. `COc1ccc(NC(=O)N(C)C[C@@H]2Oc3c(NC(=O)c4ccc(-c5nccs5)cc4)cccc3C(=O)N([C@@H](C)CO)C[C@H]2C)cc1` was tested, and the cytotoxicity call was “inactive”. With `COC(=O)C(CC#Cc1ccc2c(c1)[C@]1(C(=O)N2)[C@H](c2ccc(OCCO)cc2)N2[C@H](c3ccccc3)[C@H](c3ccccc3)OC(=O)[C@H]2[C@@H]1C(=O)Nc1nc2ccccc2s1)C(=O)OC` the cytotoxicity call was “inactive”. With `C[C@@H]1CN([C@@H](C)CO[Si](C)(C)C(C)(C)C)C(=O)c2cc(NC(=O)Nc3ccccc3)ccc2O[C@@H](C)CCCCO[C@H]1CN(C)S(=O)(=O)c1ccc(F)cc1` the cytotoxicity call was “active”. `COc1ccc(NC(=O)Nc2ccc3c(c2)C(=O)N([C@@H](C)CO)C[C@H](C)[C@@H](CN(C)S(=O)(=O)c2ccc(C)cc2)OCCCC[C@@H](C)O3)cc1` was tested, and the cytotoxicity call was “active”. With `CN(C)CC(=O)N[C@H]1CC[C@@H](CCn2cc(CN(C)C)nn2)O[C@H]1CO` the cytotoxicity call was “inactive”. `COCCOC(=O)N1C(=O)[C@@]2(c3ccccc31)[C@H](C(=O)N1CCCCCCC1)[C@H]1C(=O)O[C@H](c3ccccc3)[C@H](c3ccccc3)N1[C@@H]2c1ccc(OCCO)cc1` was tested, and the cytotoxicity call was “inactive”. In the case of `Cc1noc(C)c1S(=O)(=O)N(C)C[C@@H]1Oc2ccc(NS(C)(=O)=O)cc2CC(=O)N([C@H](C)CO)C[C@@H]1C`, the cytotoxicity call is reported as “inactive”. For `Cc1ccc(S(=O)(=O)Nc2ccc3c(c2)C(=O)N([C@H](C)CO)C[C@@H](C)[C@H](CN(C)C(=O)NC(C)C)O3)cc1`, the cytotoxicity call was “inactive”. `C[C@@H]1CN([C@H](C)CO)C(=O)c2cccc(NC(=O)Nc3ccc(C(F)(F)F)cc3)c2O[C@@H]1CN(C)Cc1ccc(C(F)(F)F)cc1` was tested, and the cytotoxicity call was “active”. With `C[C@H](CO)N1C[C@H](C)[C@H](CN(C)C(=O)C2CCCCC2)OCCCC[C@H](C)Oc2ccc(NC(=O)C3CCCCC3)cc2C1=O` the cytotoxicity call was “inactive”. With `C[C@H]1CCCCO[C@@H](CN(C)C(=O)Nc2cccc3ccccc23)[C@@H](C)CN([C@@H](C)CO)C(=O)c2cc(NC(=O)C3CCCCC3)ccc2O1` the cytotoxicity call was “inactive”. In the case of `C[C@@H]1CN([C@@H](C)CO)S(=O)(=O)c2ccc(C#Cc3ccncc3)cc2O[C@@H]1CN(C)C(=O)C1CCOCC1`, the cytotoxicity call is reported as “active”.
